Hits are enriched below; roughly 3.7% of the tested compounds scored in any of these assays.
ATXN2 expr inh: Primary qHTS for Inhibitors of ATXN expression; HEK-293 ATXN2-luciferase reporter, luminescence, 24 h; Potency, µM (top dose mostly 57 µM), inactives show at the highest dose activity change, negative = inhibition, actives largely listed as inhibitors; hit rate 0.72% among 360,000; also: % is scaled to controls: 0 for no effect and ±100 for the full control effect; nearly all actives have a fitted effect of over 55% in size
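qHTS (up to 57 uM final) was run with 24 h compound exposure of reporter cells at 37 °C. Each well was multiplexed: SteadyGlo luminescence measured ATXN2-luciferase expression after a fluorogenic Gly-Phe-AFC viability readout (25 uM final).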
S2 tox: Viability Counterscreen for Primary qHTS for Inhibitors of ATXN expression. S2 cells (HEK-293 line with an ATXN2-luciferase reporter) viability, CellTiter-Fluor protease fluorescence, 24 h. Potency, µM (top dose mostly 56.7 µM), most hits filed as cytotoxic. hit rate 0.49% among 400,000. AID 651635, 2014; also: nearly all actives have a fitted effect of over 40% in size
GLP-1R agonist: qHTS of GLP-1 Receptor Agonists. HEK293 GLP-1R CRE-luciferase, luminescence, 4-6 h; cells express a hypersensitive GLP-1R form. Potency, µM (highest dose often 45.6 µM), for inactives: at the highest dose activation, actives largely listed as activators. AID 624172, 2012. hit rate 0.007% among 380,000; also: % of control where 0% means no effect
Target sequence (P43220 whole entry, looked up): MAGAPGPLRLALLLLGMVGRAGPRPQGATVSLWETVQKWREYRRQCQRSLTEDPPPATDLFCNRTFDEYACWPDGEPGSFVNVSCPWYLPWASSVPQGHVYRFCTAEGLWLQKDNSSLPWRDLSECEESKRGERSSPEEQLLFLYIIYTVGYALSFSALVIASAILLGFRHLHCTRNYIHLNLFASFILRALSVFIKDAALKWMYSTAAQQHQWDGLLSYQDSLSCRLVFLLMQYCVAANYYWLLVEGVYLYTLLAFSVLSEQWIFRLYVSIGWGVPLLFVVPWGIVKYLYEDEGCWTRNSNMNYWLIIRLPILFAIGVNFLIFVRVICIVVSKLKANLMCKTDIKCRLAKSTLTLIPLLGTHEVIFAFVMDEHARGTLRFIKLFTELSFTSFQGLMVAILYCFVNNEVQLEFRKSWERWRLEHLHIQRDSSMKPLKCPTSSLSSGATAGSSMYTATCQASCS
HepG2 tox: qHTS for Inhibitors of TGF-b: Cytotox Counterscreen | HepG2 CAGA-GFP viability, ATP luminescence, 18 h | Potency, µM (highest dose often 46.1 µM), without a hit: at the highest dose activity change, negative = cytotoxicity, hits mostly cytotoxic | hit rate 0.76% among 410,000 | AID 588856, 2011
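HepG2 CAGA-GFP cells (1000/well, DMEM with 1% FBS) received compound, then TGF-beta at 500 pg/mL final, and were incubated 18 hours at 37 degrees C. Viability was read by CellTiter-Glo luminescence. Media-only wells were set as complete cell-killing and DMSO as no toxicity.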
TGFb inhibitor: qHTS for Inhibitors of TGF-b. HepG2 CAGA-GFP TGF-b/SMAD3 reporter, GFP fluorescence, 18 h; TGF-beta stimulated, 500 pg/mL final. Potency, µM (highest dose often 46.1 µM), inactives show at the highest dose activity, negative = inhibition, actives largely listed as inhibitors. hit rate 1.2% among 410,000. AID 588855, 2011; also: % is scaled to controls: 0 for no effect and ±100 for the full control effect; nearly all actives have a fitted effect of over 65% in size
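Read-out: total well GFP (ex488/em500-530) summed from mean per-cell fluorescence. Cells: HEPG2 CAGA-GFP, 1% FBS DMEM, 18 h at 37 degrees C with 500 pg/mL final TGF-beta. Unstimulated wells served as the full-inhibition control; stimulated DMSO wells = 0%.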
GLP1R inv ag: qHTS of GLP-1 Receptor Inverse Agonists (Inhibition Mode); AID 624417, 2012; HEK293 GLP-1R CRE-luciferase, luminescence, 24 h; GLP-1R form is constitutively active; hit rate 1.6% among 410,000; Potency, µM (titrated, usually from 38.3 µM), for the others: at the top dose activity change, negative = inhibition, hits mostly inhibitors; Glucagon-like peptide 1 receptor (Homo sapiens), P43220; also: % is scaled to controls: 0 for no effect and ±100 for the full control effect; nearly all actives have a fitted effect of over 55% in size
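Cells are plated, allowed 12 hours at 37 deg C, then treated with compounds for 24 hr before luciferase detection reagent is added and luminescence is read after 12 min at room temperature. The HEK293 line carries constitutively active GLP-1R with a cAMP-responsive reporter.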
The depositor's hits bear a star. Calls follow the shape of the dose curve; as a rule, active = well fitted curve in the direction sought with a large enough effect; inconclusive = small, poorly fitted or top-dose-only effect, or another doubt; inactive = no such curve, though single readings can be large; an effect the other way counts as inactive or inconclusive. Potency is read from the fitted curve at half-maximal effect.

Screening Cc1ccc(Cl)c(OCC(O)CNC(C)(C)C)c1 (stereo not given) returned ATXN2 expr inh -8% and S2 tox inactive.
Screening CC(SCc1ccccc1)C(=O)N/N=C/c1cc2c(cc1Br)OCO2 (stereo not given) returned ATXN2 expr inh 4%, S2 tox inactive, GLP-1R agonist 1%, HepG2 tox -15%, TGFb inhibitor -29% and GLP1R inv ag 10µM*.
For CC(C)C(=O)Nc1ccc(/C=C2\C=Cc3ccccc32)cc1 the results were HepG2 tox 9% and TGFb inhibitor 11%.
Screening CCc1cccc2c(C(O)c3c[nH]c4ccccc34)c[nH]c12 (stereo not given) returned HepG2 tox -80% and TGFb inhibitor inconclusive.
Nc1c(N2CCCC2)cc(Cl)c2nonc12 was read as ATXN2 expr inh -20%, S2 tox inactive, GLP-1R agonist 7%, HepG2 tox -96%, TGFb inhibitor 10µM* and GLP1R inv ag 0%.
For Fc1ccc(CSc2nncn3c2cc2occc23)c(Cl)c1 the results were HepG2 tox -48%, TGFb inhibitor -12% and GLP1R inv ag -29%.
Screening CN(Cc1ccc(C(C)(C)C)cc1)c1cccc2ccccc12 returned GLP-1R agonist -1%.
Screening O=C(NC(=S)Nc1ccccn1)c1cc(-c2ccccc2)nc2ccccc12 returned ATXN2 expr inh -6%, S2 tox inactive, GLP-1R agonist -4%, HepG2 tox -3%, TGFb inhibitor -2% and GLP1R inv ag 4.5µM*.
Screening COc1ccc(Cl)cc1NC(=O)CN(C)C(=O)c1ccc(C)s1 returned ATXN2 expr inh 39%, S2 tox inactive, GLP-1R agonist 15%, HepG2 tox -7%, TGFb inhibitor 2% and GLP1R inv ag 5.6µM*.
`CCC1=C/C(=C/c2sc3ccccc3[n+]2CC)CC(C)(C)C1` gave ATXN2 expr inh -34%, S2 tox inactive, GLP-1R agonist 8%, HepG2 tox -18%, TGFb inhibitor inconclusive and GLP1R inv ag -29%.
For O=CC(=O)c1ccc(F)cc1 the results were HepG2 tox -1% and TGFb inhibitor -1%.
For Cc1cc(C)cc(NS(=O)(=O)c2ccc3c(c2)CCCN3C(=O)C2CCC2)c1 the results were ATXN2 expr inh inconclusive, S2 tox 25µM*, HepG2 tox -34%, TGFb inhibitor inconclusive and GLP1R inv ag inconclusive.
COc1cc(C)c(S(=O)(=O)NC2CC(C)(C)NC(C)(C)C2)cc1C was read as ATXN2 expr inh -9%, S2 tox inactive, GLP-1R agonist 2%, HepG2 tox -9%, TGFb inhibitor 0% and GLP1R inv ag inconclusive.
CCCCC(=O)NC(=S)Nc1nnn(CCC)n1 was read as ATXN2 expr inh -14%, S2 tox inactive, GLP-1R agonist 3%, HepG2 tox -18%, TGFb inhibitor inconclusive and GLP1R inv ag 11µM*.
For CC(=O)Nc1ccc2cc3ccc(NC(C)=O)cc3nc2c1 the results were ATXN2 expr inh 7%, GLP-1R agonist 5%, HepG2 tox 13µM*, TGFb inhibitor 57% and GLP1R inv ag 35%.
Cc1ccc(Cl)cc1N(CC(=O)Nc1cccc(N(C)S(C)(=O)=O)c1)S(C)(=O)=O was read as ATXN2 expr inh -20%, S2 tox inactive, GLP-1R agonist 4%, HepG2 tox -41%, TGFb inhibitor -3% and GLP1R inv ag -29%.
Screening CCCCOc1ccc(C(=O)Nc2ccc3c(c2)N(C(C)=O)CCC3)cc1 returned HepG2 tox -6%, TGFb inhibitor 6% and GLP1R inv ag 1.1µM*.
Screening Cc1ccc2c(n1)sc1c(=O)n(-c3cccc(C(F)(F)F)c3)nnc12 returned ATXN2 expr inh 16%, S2 tox inactive, HepG2 tox 10%, TGFb inhibitor -3% and GLP1R inv ag -7%.
`Cc1ccccc1C(=O)Nc1cccc(NC(=O)c2ccc(C(C)(C)C)cc2)c1` gave ATXN2 expr inh 4%, S2 tox inconclusive, HepG2 tox -22%, TGFb inhibitor inconclusive and GLP1R inv ag 7.9µM*.
Screening Cc1[nH]n(-c2cccc3ccccc23)c(=O)c1/C=N/NC(=O)c1cccc([N+](=O)[O-])c1 returned ATXN2 expr inh 20µM*, S2 tox inconclusive, GLP-1R agonist -5%, HepG2 tox 0%, TGFb inhibitor 6% and GLP1R inv ag -15%.
For COc1ccc(S(=O)(=O)N2CCCCCC2)cc1N(C)S(=O)(=O)c1ccc(Cl)cc1 the results were ATXN2 expr inh -12%, S2 tox inactive, GLP-1R agonist 7%, HepG2 tox 6%, TGFb inhibitor inconclusive and GLP1R inv ag 10µM*.
C/C(Cn1nnc([N+](=O)[O-])n1)=N\NC(=O)c1ccc(Cl)c(Cl)c1 was read as ATXN2 expr inh inconclusive, S2 tox inconclusive, GLP-1R agonist -5%, HepG2 tox 14µM*, TGFb inhibitor 10µM* and GLP1R inv ag -17%.
N#CC1(c2ccc(NC(=O)c3cccnc3NCc3ccncc3)cc2)CCCC1 was read as ATXN2 expr inh 41%.
Cc1ccc(N(CC(O)Cn2c3ccccc3c3ccccc32)S(C)(=O)=O)cc1 (stereo not given) was read as ATXN2 expr inh -6%, S2 tox inactive, GLP-1R agonist 14%, HepG2 tox -52%, TGFb inhibitor inconclusive and GLP1R inv ag inconclusive.
COc1ccc(/C=C2\C(=O)ON=C2c2ccccc2)cc1 was read as ATXN2 expr inh inconclusive, S2 tox 20µM*, GLP-1R agonist 1%, HepG2 tox -43%, TGFb inhibitor -30% and GLP1R inv ag -6%.
